Lamin A splicing: qHTS Assay for Modulators of Lamin A Splicing | Potency, µM (highest dose often 46.1 µM), without a hit: top-dose ratio change, negative = inhibition, usual class: inhibitors | AID 1487, 2009 | actives 0.01% (n = 200,000) | HeLa LMNA splicing GFP/RFP minigene ratio, 48 h; active means well fitted inhibition curve with a large enough effect in the signal ratio, with a control signal flat, not every such curve was filed as active; inconclusive means small, poorly fitted or top-dose-only effect, or effect the other way, or a change in a side signal; the % refers to the signal ratio; further: potency means the concentration at half of the fitted maximal effect
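S3 HeLa stable clones carrying a lamin A-EGFP splicing minigene plus DsRed2 were seeded at 600 cells/well in Opti-MEM with 2% FBS, pin-dosed and incubated 48 h at 37°C. Acumen cytometry (488 nm) gave the GFP/RFP total-intensity ratio.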
IMPase cell inh: qHTS Assay for Identifying the Cell-Membrane Permeable IMPase Inhibitors. Inositol monophosphatase 1 (Rattus norvegicus), P97697. CHO-M1 cells, IP1 accumulation, HTRF TR-FRET ratio. inhibition (IP1 accumulation), % at 46.1 µM. 120,000 tested, under 10 active; active means well fitted curve in the direction sought with a large enough effect in the signal ratio, not every such curve was filed as active; inconclusive means small, poorly fitted or top-dose-only effect, or a change in a side signal; inactive means no such curve, though single readings can be large or run the other way; the % refers to the signal ratio;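 further: cells stimulated with carbachol in lithium chloride buffer; plate controls were DMSO basal wells for no effect and reference inhibitor wells for full effect; higher means more IMPase inhibition seen as more IP1 and lower FRET ratio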
Target sequence (P97697 whole entry, looked up): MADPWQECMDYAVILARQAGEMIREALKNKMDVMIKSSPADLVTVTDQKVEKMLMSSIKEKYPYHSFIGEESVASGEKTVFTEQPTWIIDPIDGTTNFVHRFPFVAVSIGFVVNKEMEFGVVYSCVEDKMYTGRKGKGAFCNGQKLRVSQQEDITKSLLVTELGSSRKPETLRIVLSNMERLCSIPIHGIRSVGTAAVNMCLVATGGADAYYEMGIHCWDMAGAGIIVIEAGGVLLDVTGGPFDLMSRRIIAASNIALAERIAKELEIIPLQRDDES
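Cellular IMPase inhibition is scored as a rise in cytosolic IP1, detected by competitive TR-FRET between d2-labelled IP1 and a europium anti-IP1 antibody. M1-expressing CHO cells were stimulated with carbachol for 30 min at 37C, with lithium (50 mM LiCl) present in the buffer.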
PNC assembly inh: High Content Assay for Compounds that inhibit the Assembly of the Perinucleolar Compartment; PC3M PTB-GFP, PNC prevalence imaging, 16 h; stronger effect = lower value; activity change (PNC), negative = inhibition, % at 10 µM; actives 3.1% (n = 140,000); AID 2417, 2010;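 active means readout at or below -70, meaning at least 70% loss of cells showing the perinucleolar compartment, a nuclear body marking cancer cells; inconclusive means readout between -30 and a set limit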;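 further: plate controls were DMSO wells for no effect and camptothecin positive control wells for full effect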
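Compounds are pinned in duplicate onto adhered PC3M cells stably expressing GFP-tagged PTB and incubated 16 h at 37 C. Cells are then fixed, nuclei stained with Hoechst, and PNC-positive cells counted.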
* = called active by the depositor; [ ] = dose if it differs, or a comment. The full list was thinned out, with hits kept by preference. Unless noted, on the % scale 0 is the no-effect control and ±100 the full control effect.

What do the screens show for `Cc1ccc(OCc2nnc(SCC(=O)N3CCOCC3)n2C)cc1`?
Lamin A splicing: 6%; IMPase cell inh: 9; PNC assembly inh: -107*

How did CCN(C(=O)CCC(=O)N(CC)c1ccccc1)c1ccccc1 do in these assays?
Lamin A splicing: 9%; PNC assembly inh: 20

How did CCC(=O)Nc1cccc2c1C(=O)N(C)C2=O do in these assays?
Lamin A splicing: -14%; IMPase cell inh: 2; PNC assembly inh: -111*

Results for O=C(Nc1c(C(=O)N2CCN(c3ccc(F)cc3)CC2)oc2ccccc12)c1c(F)cccc1F ?
Lamin A splicing: -2%[46 µM]

Results for O=C(Nc1nccs1)C12CC3CC(C1)CC(C(=O)Nc1nccs1)(C3)C2 ?
Lamin A splicing: -18%; IMPase cell inh: 9; PNC assembly inh: -88*

What do the screens show for `COc1ccc(-c2nc(C)c(CCNC(=O)c3ccccc3Br)s2)cc1OC`?
Lamin A splicing: -18%[46 µM]

What do the screens show for `CN(Cc1ccco1)C(=O)C(Cc1ccccc1)NS(=O)(=O)c1ccc2c(c1)CCC(=O)N2` (stereo not given)?
Lamin A splicing: 10%; IMPase cell inh: -2; PNC assembly inh: -81*

Results for COc1ccc(Cl)cc1NC(=O)Cn1ccn(-c2cc(C)cc(C)c2)c(=O)c1=O ?
Lamin A splicing: 18%[46 µM]

Results for O=C(COC(=O)c1cc(-c2ccc(F)cc2)nc2ccccc12)NCC1CCCO1 (stereo not given) ?
Lamin A splicing: 12%[46 µM]

How did CN(C)S(=O)(=O)c1cc(NC(=O)COC(=O)CCSc2ccc(Cl)cc2)ccc1Cl do in these assays?
Lamin A splicing: 7%; PNC assembly inh: -88*

Results for Cn1nnnc1SCC(=O)Nc1ccc(Br)cc1Cl ?
Lamin A splicing: 5%; IMPase cell inh: -1; PNC assembly inh: -100*

Results for O=C(NC1CCCCC1)C1CCN(c2cnccn2)CC1 ?
Lamin A splicing: 5%; IMPase cell inh: 0; PNC assembly inh: -95*

Results for Cc1ccccc1C(=O)NCC(=O)NNC(=S)NC(=O)c1ccccc1 ?
Lamin A splicing: 1%; PNC assembly inh: -83*

Results for O=C(c1ccc(Cl)cc1)N1CCCCC(Cl)C1=O (stereo not given) ?
Lamin A splicing: 6%[46 µM]

How did CCOC(=O)Cn1c(=O)cc(-c2ccccc2)c2c(C)nn(C)c21 do in these assays?
Lamin A splicing: -4%[46 µM]

What do the screens show for `Cc1cc(C)nc(NS(=O)(=O)c2ccc(NC(=O)c3ccc(N4C(=O)CCC4=O)cc3)cc2)n1`?
Lamin A splicing: 3%; PNC assembly inh: -102*

Results for Cc1c(-c2ccc(Cl)cc2)c(=O)oc2c(CN3CCN(C)CC3)c(O)ccc12 ?
Lamin A splicing: -6%[46 µM]

What do the screens show for `COC(=O)C1=C(C)NC(=O)C1(NC(=O)c1ccccc1C)C(F)(F)F` (stereo not given)?
IMPase cell inh: 9

How did COc1ccc(NC(=O)CSc2nnc(-c3ccccc3)n2N)cc1 do in these assays?
Lamin A splicing: -4%; IMPase cell inh: -10; PNC assembly inh: -100*

What do the screens show for `CCN(CC)c1ccc(N=Cc2ccccc2[N+](=O)[O-])cc1`?
Lamin A splicing: inconclusive; PNC assembly inh: -99*

How did Cc1ccc(SCCNC(=O)CN(c2ccccc2)S(=O)(=O)N(C)C)cc1 do in these assays?
IMPase cell inh: 5

What do the screens show for `O=C1CCSC2(C(=O)N(Cc3ccc(F)cc3)c3ccccc32)N1c1ccc(Cl)cc1` (stereo not given)?
Lamin A splicing: 40%[46 µM]

How did O=c1cc(-c2cccc(F)c2)[nH]c2ccccc12 do in these assays?
Lamin A splicing: inconclusive; PNC assembly inh: -91*

What do the screens show for `CCOC(=O)c1cc(-c2ccccc2)n(-c2cccc(C(=O)Nc3cccc(SC)c3)c2)c1C`?
Lamin A splicing: 21%[46 µM]

Results for N#Cc1nc(-c2cccc3ccccc23)oc1N1CCCCC1 ?
Lamin A splicing: -1%; IMPase cell inh: -1; PNC assembly inh: 49

How did COc1cc2c(cc1OC)CN(CC(=O)Nc1ccc3c(c1)OCO3)CC2 do in these assays?
Lamin A splicing: 2%; IMPase cell inh: 2; PNC assembly inh: -24

Results for Cc1cccc(N2CC3=C(C2=O)C(c2ccccc2)NC(=O)N3C)c1 (stereo not given) ?
Lamin A splicing: 3%; IMPase cell inh: 4; PNC assembly inh: -81*

Results for CCOC(=O)c1cccc(NC(=O)CSc2nnc(COc3ccccc3)n2CC)c1 ?
Lamin A splicing: 3%; IMPase cell inh: 4; PNC assembly inh: -15

What do the screens show for `CCN(C(=O)c1cc(S(=O)(=O)N2CCc3ccccc32)cn1C)c1cccc(C)c1`?
Lamin A splicing: -21%[46 µM]

How did Cc1cc(NC(=O)CSc2nnc(Cc3ccccc3)n2C)no1 do in these assays?
Lamin A splicing: -3%; IMPase cell inh: 3; PNC assembly inh: inconclusive

What do the screens show for `CCOC(=O)C(C)Sc1nnc2n1C(C)(C)Cc1ccccc1-2` (stereo not given)?
Lamin A splicing: -10%; IMPase cell inh: 0; PNC assembly inh: -100*

What do the screens show for `Cc1ccc(C)c(N2CCN(C(=O)Cn3cnc4nc5c(cc4c3=O)CCCC5)CC2)c1`?
Lamin A splicing: 1%[46 µM]

Results for Cc1cc(C)c(S(=O)(=O)Nc2cccc(-c3cn4ccccc4n3)c2)c(C)c1 ?
Lamin A splicing: -4%[46 µM]

What do the screens show for `CCN(c1cccc(C)c1)S(=O)(=O)c1nnc(NC(=O)c2ccccc2Cl)s1`?
Lamin A splicing: -5%[46 µM]

Results for COc1cc2c(cc1OC)-c1cc3nc4ccccc4nc3n1C(C)(C)C2 ?
IMPase cell inh: -7

Results for COc1cc(N/C=C(\C(C)=O)c2ccccc2)cc(OC)c1 ?
Lamin A splicing: -2%; IMPase cell inh: 18[1.84 µM]; PNC assembly inh: inconclusive

Results for CCOC(=O)c1c(NC(=O)COc2cc(C)ccc2C(C)C)sc2c1CCCC2 ?
IMPase cell inh: -2

How did CCCc1cc(C(=O)Nc2cccc(Cl)c2)no1 do in these assays?
Lamin A splicing: -8%; IMPase cell inh: inconclusive; PNC assembly inh: -26

How did O=C(NNC1=NCCC1)c1cccc(S(=O)(=O)N2CCCC2)c1 do in these assays?
Lamin A splicing: 5%; PNC assembly inh: -107*

What do the screens show for `CN(c1ccc(C(=O)NCc2ccncc2)cc1)S(C)(=O)=O`?
Lamin A splicing: inconclusive; IMPase cell inh: -4; PNC assembly inh: 1

How did CS(=O)(=O)N(Cc1ccco1)Cc1ccccc1Cl do in these assays?
Lamin A splicing: -1%; IMPase cell inh: 3; PNC assembly inh: 25

Results for CC(=O)c1ccc(NC(=O)CN(C)S(=O)(=O)c2cc3c(cc2C)NC(=O)CO3)cc1 ?
Lamin A splicing: 2%[46 µM]

How did CCN(Cc1ccccc1)S(=O)(=O)c1ccc(F)c(C(=O)Nc2ccc(C(C)C)cc2)c1 do in these assays?
Lamin A splicing: 1%[46 µM]

Screens (PubChem)
